Reference: PubChem BioAssay (NCATS)
Values joined by “and” are separate entries in the source; they are usually repeats but may differ in a detail not shown here. Identical values can stand only once. Results filed as inconclusive are left out. Active and inactive are the calls of the source. The call rests on the fitted dose curve; in most records, active means well fitted curve in the direction sought with a large enough effect; inconclusive means small, poorly fitted or top-dose-only effect, or another doubt; inactive means no such curve, though single readings can be large; an effect the other way counts as inactive or inconclusive.

Key:
[1] = qHTS of pediatric cancer cell lines to identify multiple opportunities for drug repurposing: Primary screen for OHS-50 cells (AID 1347103); further: nearly all actives have a fitted effect of over 40% in size; further: potency means the concentration at half of the fitted maximal effect
How it was run: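 Cells (500-1,000/well) rested 5 h, then received compounds for 48 h; metabolically active cells were measured by CellTiter-Glo luminescence. Final concentrations spanned up to 46 µM (MIPE, 11-point) or 0.59 nM-46 µM (NPC, 8-point) in primary screens, 11-point in follow-ups.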

[2] = qHTS of pediatric cancer cell lines to identify multiple opportunities for drug repurposing: Primary screen for MG 63 (6-TG R) cells (AID 1347105); further: nearly all actives have a fitted effect of over 50% in size; further: potency means the concentration at half of the fitted maximal effect
How it was run: (§1)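 Following a 5-hour attachment period, cells at 500-1,000/well received compounds and were cultured for 48 hours. CellTiter-Glo was added and luminescence read to estimate viable, metabolically active cells.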

[3] = qHTS of pediatric cancer cell lines to identify multiple opportunities for drug repurposing: Primary screen for control Hh wild type fibroblast cells (AID 1347106); further: nearly all actives have a fitted effect of over 55% in size; further: potency means the concentration at half of the fitted maximal effect
How it was run: (§2)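 Viability after 48 h compound treatment at 37C, 500-1,000 cells/well, read as ATP luminescence with CellTiter-Glo. Primary screens used 11-point (MIPE, 0.78 nM-46 µM) or 8-point (NPC, 0.59 nM-46 µM) final concentrations; follow-up screens used 11-point dilutions.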

[4] = qHTS of pediatric cancer cell lines to identify multiple opportunities for drug repurposing: Primary screen for Rh30 cells (AID 1347107); further: nearly all actives have a fitted effect of over 75% in size; further: potency means the concentration at half of the fitted maximal effect
How it was run: as §2

[5] = qHTS of pediatric cancer cell lines to identify multiple opportunities for drug repurposing: Primary screen for Rh41 cells (AID 1347108); further: nearly all actives have a fitted effect of over 70% in size; further: potency means the concentration at half of the fitted maximal effect
How it was run: as §1

[6] = qHTS of pediatric cancer cell lines to identify multiple opportunities for drug repurposing: Confirmatory screen for NB1643 cells (AID 1347109); further: nearly all actives have a fitted effect of over 45% in size; further: potency means the concentration at half of the fitted maximal effect
How it was run: as §2

[7] = qHTS of pediatric cancer cell lines to identify multiple opportunities for drug repurposing: Confirmatory screen for BT-12 cells (AID 1347112); further: nearly all actives have a fitted effect of over 55% in size; further: potency means the concentration at half of the fitted maximal effect
How it was run: as §2

[8] = qHTS of pediatric cancer cell lines to identify multiple opportunities for drug repurposing: Confirmatory screen for LAN-5 cells (AID 1347113); further: nearly all actives have a fitted effect of over 65% in size; further: potency means the concentration at half of the fitted maximal effect
How it was run: as §2

[9] = qHTS of pediatric cancer cell lines to identify multiple opportunities for drug repurposing: Confirmatory screen for DAOY cells (AID 1347114); further: nearly all actives have a fitted effect of over 65% in size; further: potency means the concentration at half of the fitted maximal effect
How it was run: (§3)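 Viability measured as metabolically active cells via CellTiter-Glo luminescence following 48 hours of compound exposure, 11-point dilutions in confirmatory testing. 500-1,000 cells/well plated 5 hours before dosing; controls were DMSO and 2.3 µM bortezomib.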

[10] = qHTS of pediatric cancer cell lines to identify multiple opportunities for drug repurposing: Confirmatory screen for NB-EBc1 cells (AID 1347115); further: nearly all actives have a fitted effect of over 45% in size; further: potency means the concentration at half of the fitted maximal effect
How it was run: as §2

[11] = qHTS of pediatric cancer cell lines to identify multiple opportunities for drug repurposing: Confirmatory screen for SJ-GBM2 cells (AID 1347116); further: nearly all actives have a fitted effect of over 60% in size; further: potency means the concentration at half of the fitted maximal effect
How it was run: as §3

[12] = qHTS of pediatric cancer cell lines to identify multiple opportunities for drug repurposing: Confirmatory screen for BT-37 cells (AID 1347117); further: nearly all actives have a fitted effect of over 55% in size; further: potency means the concentration at half of the fitted maximal effect
How it was run: as §2

[13] = qHTS of pediatric cancer cell lines to identify multiple opportunities for drug repurposing: Confirmatory screen for TC32 cells (AID 1347118); further: nearly all actives have a fitted effect of over 65% in size; further: potency means the concentration at half of the fitted maximal effect
How it was run: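 qHTS, TC32, 48 h drug treatment, CellTiter-Glo luminescence as a proxy for metabolically active cells; primary top concentration 46 µM (MIPE 11-pt, NPC 8-pt); confirmatory 11-pt.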

[14] = qHTS of pediatric cancer cell lines to identify multiple opportunities for drug repurposing: Confirmatory screen for MG 63 (6-TG R) cells (AID 1347119); further: nearly all actives have a fitted effect of over 55% in size; further: potency means the concentration at half of the fitted maximal effect
How it was run: as §2

[15] = qHTS of pediatric cancer cell lines to identify multiple opportunities for drug repurposing: Confirmatory screen for control Hh wild type fibroblast cells (AID 1347121); further: nearly all actives have a fitted effect of over 70% in size; further: potency means the concentration at half of the fitted maximal effect
How it was run: as §2

[16] = qHTS of pediatric cancer cell lines to identify multiple opportunities for drug repurposing: Confirmatory screen for Rh41 cells (AID 1347123);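 further: 48 h compound exposure; nearly all actives have a fitted effect of over 60% in size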; further: potency means the concentration at half of the fitted maximal effect
How it was run: as §2

[17] = qHTS of pediatric cancer cell lines to identify multiple opportunities for drug repurposing: Confirmatory screen for RD cells (AID 1347124);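 further: cells exposed to compound for 48 h before viability readout; nearly all actives have a fitted effect of over 65% in size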; further: potency means the concentration at half of the fitted maximal effect
How it was run: as §2

[18] = qHTS of pediatric cancer cell lines to identify multiple opportunities for drug repurposing: Confirmatory screen for Rh18 cells (AID 1347125); further: nearly all actives have a fitted effect of over 55% in size
How it was run: as §2

[19] = qHTS of pediatric cancer cell lines to identify multiple opportunities for drug repurposing: Confirmatory screen for SK-N-MC cells (AID 1347111);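 further: potency means the concentration at half of the fitted maximal effect; cells exposed to compound for 48 h before the readout; nearly all actives have a fitted effect of over 70% in size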
How it was run: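 SK-N-MC cells at 500-1,000 cells/well in growth media were pre-incubated 5 h, then exposed to compounds at 11-point dilutions for 48 h at 37 degrees C, 5% CO2. Viability was read as CellTiter-Glo luminescence.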

Measured: Potency

NS(=O)(=O)c1ccc(NC2=CC(=O)c3ccccc3C2=O)cc1
inactive: [1] | [2] | [3] | [4] | [5]

O=C1c2ccccc2-[n+]2ccc3c([nH]c4ccccc43)c21
active: [1] 2.17 µM | [2] 2.96 µM | [3] 9.35 µM | [4] 4.18 µM | [5] 2.96 µM | [6] 2.08 µM | [7] 2.93 µM | [8] 0.827 µM | [9] 1.85 µM | [10] 2.61 µM | [11] 2.61 µM | [12] 1.04 µM | [13] 1.31 µM | [14] 3.29 µM | [15] 7.37 µM | [16] 2.08 µM | [17] 1.65 µM

NC1=N[C@@]2(c3cc(NC(=O)c4ccc(F)cn4)ccc3F)COC[C@@H]2CS1
active: [1] 0.137 µM | [2] 23.5 µM | [5] 18.7 µM
not listed: [16] | [19]
inactive: all other assays above

OC[C@H]1O[C@@H](n2cnc3c2NC=NC[C@@H]3O)C[C@H]1O
active: [19] 8.27 µM | [13] 8.27 µM
not listed: [4] | [6] | [11] | [12] | [18]
inactive: all other assays above

CCCCCCCCCCCC1=C(O)C(=O)C=C(O)C1=O
active: [1] 0.0193 µM | [2] 2.96 µM | [5] 4.69 µM | [19] 16.5 µM | [13] 10.4 µM
not listed: [8] | [18]
inactive: all other assays above

CCOC(=O)C1=C(N)Oc2ccc(Br)cc2C1C(C#N)C(=O)OCC (stereo unspecified)
inactive: [1] | [2] | [3] | [4]

CC/C(=C(\c1ccccc1)c1ccc(OCCN(C)C)cc1)c1ccccc1
active: [1] 17.4 µM
inactive: [2] | [3] | [4] | [5]

COc1ccccc1N1CCN(CCCNc2cc(=O)n(C)c(=O)n2C)CC1
inactive: [1] | [2] | [3] | [4] | [5]

CCOc1ccc(Nc2nc(-c3c(C)nc4ccccn34)cs2)cc1
active: [1] 0.0039 µM | [19] 0.0928 µM | [8] 1.47 µM | [9] 0.0465 µM | [12] 0.293 µM | [13] 0.117 µM | [14] 0.104 µM
inactive: [2] | [3] | [4] | [5] | [15]

COC1CCC(N(C(=O)C2CCC(C)CC2)c2cc(C3=CCCCC3)sc2C(=O)O)CC1 (stereo unspecified)
inactive: [1] | [2] | [3] | [4] | [5]

CN1[C@@H]2CCC[C@@H]1CC(NC(=O)c1nn(C)c3ccccc13)C2 (stereo partly specified)
inactive: [1] | [2] | [3] | [4] | [5]

COc1ccc2c(Oc3ccc(NC(=O)c4c(C)n(CC(C)(C)O)n(-c5ccccc5)c4=O)nc3)ccnc2c1
active: [1] 5.44 µM
inactive: [2] | [3] | [4] | [5]

C=C1C(=O)[C@@]23C(CC[C@@H]1[C@H]2O)[C@@]12CO[C@]3(O)[C@@H](O)[C@@H]1C(C)(C)CC[C@@H]2O (stereo partly specified)
inactive: [3] | [15]
active: [1] 9.68 µM | [2] 4.69 µM | [4] 7.43 µM | [5] 4.69 µM | [6] 4.14 µM | [19] 4.65 µM | [7] 7.37 µM | [8] 4.14 µM | [9] 11.7 µM | [10] 8.27 µM | [11] 20.8 µM | [12] 18.5 µM | [13] 13.1 µM | [14] 10.4 µM | [16] 2.93 µM

CCOC1OC(=O)C[C@H]1NC(=O)[C@@H]1CCCN1C(=O)[C@@H](NC(=O)c1ccc(N)c(Cl)c1)C(C)(C)C (stereo partly specified)
active: [1] 1.22 µM
inactive: [2] | [3] | [4]

Oc1ccc(C2CCN(c3ccnc4ccccc34)CC2)cc1O
active: [1] 17.2 µM | [6] 16.5 µM | [19] 18.5 µM | [7] 13.1 µM | [9] 5.85 µM | [10] 14.7 µM | [11] 1.17 µM | [13] 9.27 µM | [14] 2.33 µM | [15] 7.37 µM | [16] 5.85 µM | [17] 0.928 µM
inactive: [2] | [3]

CC[C@@H]1C=C(C)C[C@H](C)C[C@H](OC)[C@H]2O[C@@](O)(C(=O)C(=O)N3CCCC[C@@H]3C(=O)O[C@H](C(C)=C[C@@H]3CC[C@H](Cl)[C@H](OC)C3)[C@H](C)[C@@H](O)CC1=O)[C@H](C)C[C@H]2OC
inactive: [2] | [3] | [4] | [15] | [17]
active: [1] 8.63 µM | [10] 23.3 µM | [13] 18.5 µM | [16] 13.1 µM

Cc1nnc(C(C)C)n1C1C[C@H]2CC[C@@H](C1)N2CC[C@H](NC(=O)C1CCC(F)(F)CC1)c1ccccc1 (stereo partly specified)
active: [6] 7.37 µM | [19] 7.37 µM | [10] 7.37 µM | [11] 10.4 µM | [17] 7.37 µM
inactive: [1] | [2] | [3] | [4] | [5] | [9] | [16]

CC(=O)O[C@]1(C(C)=O)CC[C@H]2[C@@H]3C=C(Cl)C4=CC(=O)[C@@H]5C[C@@H]5[C@]4(C)[C@H]3CC[C@@]21C
active: [1] 34.7 µM | [5] 18.8 µM
inactive: [2] | [3]

Cc1cccc(Nc2nc(-c3ccncc3)cs2)c1
inactive: [2] | [3] | [4]
active: [1] 21.7 µM

COc1cc2nc(-c3ccc(N4CCN(C)CC4)cc3)nc(NCCN3CCOCC3)c2cc1OC
inactive: [15]
active: [1] 0.0544 µM | [2] 1.48 µM | [3] 3.32 µM | [4] 0.0469 µM | [5] 0.296 µM | [7] 0.233 µM | [9] 1.17 µM | [16] 0.414 µM | [17] 0.208 µM

O=C(CCc1ccc(O)cc1)c1c(O)cc(O)cc1O[C@@H]1O[C@H](CO)[C@H](O)[C@H](O)[C@H]1O
inactive: [1] | [2] | [3] | [4] | [5]

CC[C@]1(O)C[C@@H]2CN(CCc3c([nH]c4ccccc34)[C@@](C(=O)OC)(c3cc4c(cc3OC)N(C=O)[C@@H]3C45CCN4CC=C[C@](CC)([C@H]45)[C@@H](OC(C)=O)[C@]3(O)C(=O)OC)C2)C1 (stereo partly specified)
not listed: [5] | [9] | [11] | [13] | [16] | [18] | [19]
inactive: all other assays above

O=C(OCC#CCSc1nnc(-c2cccc3ccccc23)o1)c1cc2ccccc2s1
inactive: [1] | [2] | [3] | [4] | [5]

Cc1c(NC(=O)c2ccc(C(C)(C)C)cc2)cccc1-c1cn(C)c(=O)c(Nc2ccc(C(=O)N3CCOCC3)cc2)n1
inactive: [2] | [3]
active: [1] 24.3 µM

CCCCCN(C)CCC(O)(P(=O)(O)O)P(=O)(O)O
inactive: [1] | [2] | [3] | [4] | [5]

CC=CC(=O)N(CC)c1ccccc1C
inactive: [1] | [2] | [3] | [4] | [5]

CNC(=O)c1ccc2cc(C3(O)CCn4cncc43)ccc2c1 (stereo unspecified)
inactive: [1] | [2] | [3] | [4] | [5]

O=C(CCCCCCC(=O)Nc1ccccc1)NO
active: [1] 2.19 µM and 2.73 µM | [2] 3.35 µM and 3.72 µM | [5] 3.35 µM and 5.9 µM
inactive: [15]

C[C@H](NC(=O)c1sccc1OCc1ccc(Cl)cc1)c1ccccc1
active: [1] 12.2 µM | [4] 18.7 µM | [5] 16.6 µM
inactive: [3]

NS(=O)(=O)c1cccc2c1C(=O)c1cccc(O)c1C2=O
active: [1] 0.769 µM | [2] 2.35 µM | [4] 2.35 µM | [5] 0.935 µM | [6] 2.93 µM | [19] 2.93 µM | [7] 1.04 µM | [8] 1.85 µM | [9] 2.33 µM | [11] 4.14 µM | [12] 0.737 µM | [13] 0.827 µM | [15] 2.93 µM | [16] 0.657 µM
inactive: [10]

COc1ccc(-c2oc3c(CC=C(C)C)c(OC4O[C@H](CO)[C@@H](O)[C@H](O)[C@@H]4O)cc(O)c3c(=O)c2OC2O[C@@H](C)[C@H](O)[C@@H](O)[C@@H]2O)cc1 (stereo partly specified)
active: [1] 21.7 µM
inactive: [3]

COc1cc2ncnc(Nc3ccc(F)c(Cl)c3)c2cc1OCCCN1CCOCC1
inactive: [4]
active: [1] 8.85 µM and 17.4 µM | [2] 27 µM | [5] 17.1 µM | [6] 38 µM | [19] 33.9 µM | [7] 42.7 µM | [8] 33.9 µM | [9] 38 µM | [11] 2.4 µM | [12] 13.5 µM | [13] 33.9 µM | [14] 67.6 µM | [15] 47.9 µM | [16] 26.9 µM | [17] 1.51 µM
